IL-1B inflam inh – inflammasome signaling inhibition, IL-1 beta readout | actives 4.7% (n = 360,000) | activity change, % at 57.5 µM | THP-1 LPS/ATP IL-1B secretion, AlphaLISA, 16 h; stronger effect = lower value; in the data active means activity change below about -50%; inconclusive means mostly about -30% to -49%
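THP-1 cells pretreated 1 hr with compounds (up to 57.5 uM final), then stimulated with LPS (250 ng/mL final) plus ATP (1.25 mM final); secreted IL-1B measured by AlphaLISA after 16 hr, decreased signal indicating inhibition.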
TDP1 cell CPT – growth inhibition of DT40 Tdp1-/-;hTDP1 cells with camptothecin (screen for TDP1 inhibitors) | actives 12% (n = 420,000) | chicken DT40 Tdp1-/-;hTDP1 cells + 20 nM CPT, ATP luminescence, 48 h | Potency, µM (top dose mostly 46.2 µM), inactives show at the highest dose activity change, negative = growth inhibition, most hits filed as inhibitors; further: potency means the concentration at half of the fitted maximal effect; nearly all actives have a fitted effect of over 55% in size
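Chicken DT40 Tdp1-/- cells stably complemented with human TDP1 were seeded at 400 cells/well in medium containing 20 nM camptothecin, exposed to pin-transferred compounds, and grown at 37 °C for at least 48 hr. Viability was read as ATP luminescence.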
HT1080NT lethal – kills 2HG-producing HT-1080-NT fibrosarcoma cells | HT-1080-NT fibrosarcoma viability, CellTiter-Glo ATP luminescence, 48 h | Potency, µM (titrated, usually from 46.1 µM), for the others: at the highest dose activity, negative = less viability, usual class: cytotoxic | actives 1.6% (n = 360,000);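 further: NT is the 2HG producing partner of a matched IDH1 knockdown line; potency means the concentration at half of the fitted maximal effect; 0% = DMSO-treated cells and -100% = media-only wells without cells; nearly all actives have a fitted effect of over 55% in size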
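Viability of the 2HG-overproducing fibrosarcoma line after 48 hours of compound exposure at 37 degrees C was determined by luminescence with CellTiter-Glo, and concentration-effect curves were then fitted and categorized.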
12-LOX inh – blocks human arachidonate 12S-lipoxygenase | Potency, µM (highest dose often 108 µM), without a hit: top-dose activity change, negative = inhibition, hits mostly inhibitors | P18054 | actives 1.1% (n = 580,000) | purified 12hLO, xylenol orange hydroperoxide absorbance | AID 1671190; further: potency means the concentration at half of the fitted maximal effect
Target sequence (P18054 whole entry, looked up): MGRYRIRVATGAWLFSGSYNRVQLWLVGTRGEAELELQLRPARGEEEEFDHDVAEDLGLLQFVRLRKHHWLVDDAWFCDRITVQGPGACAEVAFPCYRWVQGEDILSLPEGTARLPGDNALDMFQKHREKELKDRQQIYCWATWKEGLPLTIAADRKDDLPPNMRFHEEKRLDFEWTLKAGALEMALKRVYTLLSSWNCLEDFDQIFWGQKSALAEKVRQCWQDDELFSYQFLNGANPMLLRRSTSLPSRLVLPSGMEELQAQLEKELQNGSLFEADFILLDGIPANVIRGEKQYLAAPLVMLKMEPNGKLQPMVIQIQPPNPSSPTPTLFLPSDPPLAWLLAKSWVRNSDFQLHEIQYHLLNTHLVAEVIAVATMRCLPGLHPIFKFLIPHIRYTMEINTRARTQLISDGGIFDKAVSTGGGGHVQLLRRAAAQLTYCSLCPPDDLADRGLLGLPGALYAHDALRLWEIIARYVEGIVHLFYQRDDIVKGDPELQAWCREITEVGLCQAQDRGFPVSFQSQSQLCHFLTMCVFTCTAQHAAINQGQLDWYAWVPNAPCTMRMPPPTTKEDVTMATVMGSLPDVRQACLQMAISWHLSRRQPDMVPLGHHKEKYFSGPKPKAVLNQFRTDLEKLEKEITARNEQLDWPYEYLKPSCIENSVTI
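Purified human 12hLO at 150 nM in 25 mM Hepes, 0.01% Triton X-100, pH 7.0, preincubated 15 min at room temperature with compound. Reaction started with 40 uM arachidonic acid, 30 min at room temperature. Hydroperoxide measured by Fe-xylenol orange, 573/405 nm absorbance ratio.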
HT1080 IDH1KD tx – kills HT-1080 cells with IDH1 knockdown. HT-1080 IDH1 knockdown viability, ATP luminescence, 48 h. Potency, µM (doses to about 46.1 µM), without a hit: at the top dose activity, negative = toxicity, hits mostly cytotoxic. actives 2% (n = 360,000). AID 686971;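 further: potency means the concentration at half of the fitted maximal effect; 0% = DMSO wells and -100% = cell-free medium wells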
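% activity derives from luminescence (CellTiter-Glo), normalised to DMSO and no-cell wells. HT-1080-IDH1KD cells, 750/well, had 48 h compound exposure at 37 °C.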
TDP1 cell noCPT – qHTS for Inhibitors of human tyrosyl-DNA phosphodiesterase 1 (TDP1): qHTS in cells in absence of CPT | DT40 Tdp1-/- hTDP1 cells, no CPT, ATP luminescence, 48 h | Potency, µM (highest dose often 46.2 µM), inactives show at the highest dose activity change, negative = growth inhibition, usual class: inhibitors | actives 15% (n = 420,000); further: potency means the concentration at half of the fitted maximal effect; nearly all actives have a fitted effect of over 55% in size
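Cells were dispensed at 400 per well, compounds added by pin tool, plates incubated ≥48 hr at 37 °C, then CellTiter-Glo added for 30 min at room temperature before luminescence reading. Line: DT40 Tdp1-/- complemented with hTDP1; camptothecin omitted.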
Active calls of the source: *; [ ] = remark or other dose. The full list was thinned out, with hits kept by preference. Unless noted, the call rests on the fitted dose curve; in most records, active means well fitted curve in the direction sought with a large enough effect; inconclusive means small, poorly fitted or top-dose-only effect, or another doubt; inactive means no such curve, though single readings can be large; an effect the other way counts as inactive or inconclusive. Unless noted, on the % scale 0 is the no-effect control and ±100 the full control effect.

What do the screens show for `Cc1oc(-c2ccc(Cl)cc2)nc1CS(=O)CC(=O)N1CCC2(CC1)OCCO2` (stereo not drawn)?
IL-1B inflam inh: -5; TDP1 cell CPT: -5%; HT1080NT lethal: 2%; 12-LOX inh: -14%; HT1080 IDH1KD tx: -13%; TDP1 cell noCPT: -8%

Results for N#Cc1ccc(C(=O)N2CCN(c3nc4ccc(F)cc4s3)CC2)cc1 ?
TDP1 cell CPT: 2.3µM*; 12-LOX inh: -19%; TDP1 cell noCPT: 2.3µM*

Results for COc1ccccc1-n1c(-c2ccccc2F)nc2ccccc2c1=O ?
IL-1B inflam inh: -3; TDP1 cell CPT: inconclusive; HT1080NT lethal: -10%; 12-LOX inh: 214%; HT1080 IDH1KD tx: -14%; TDP1 cell noCPT: inconclusive

Results for Cc1cc(Br)cn2c(CC(=O)N3CCCCC3)c(-c3ccc(F)cc3)nc12 ?
IL-1B inflam inh: 29; TDP1 cell CPT: inconclusive; HT1080NT lethal: 3%; 12-LOX inh: 0%; HT1080 IDH1KD tx: 4%; TDP1 cell noCPT: 16µM*

How did CC(C)(C)c1cc2c(c(C(C)(C)C)c1)Oc1cc(C#N)c(C#N)cc1O2 do in these assays?
12-LOX inh: 9%

What do the screens show for `O=C(Nc1ccc2c(c1)OCCO2)c1cccn(Cc2cccc([N+](=O)[O-])c2)c1=O`?
TDP1 cell CPT: inconclusive; 12-LOX inh: -20%; TDP1 cell noCPT: 13µM*

How did Cc1cccc(-n2c(/C=C/c3ccco3)nc3ccccc3c2=O)c1 do in these assays?
12-LOX inh: 25µM*

How did Cc1ccccc1CCNCc1ccc(Br)cc1 do in these assays?
IL-1B inflam inh: -65*; TDP1 cell CPT: inconclusive; HT1080NT lethal: inconclusive; 12-LOX inh: inconclusive; HT1080 IDH1KD tx: inconclusive; TDP1 cell noCPT: inconclusive

Results for COc1ccc(CN2Cc3cnnn3-c3ccccc3C2C#N)cc1 (stereo not drawn) ?
IL-1B inflam inh: -102*; TDP1 cell CPT: 1.8µM*; HT1080NT lethal: 8.2µM*; 12-LOX inh: inconclusive; HT1080 IDH1KD tx: 6.5µM*; TDP1 cell noCPT: 1.8µM*

Results for CC(=O)N1c2ccc(S(=O)(=O)N3CCCC(C(=O)Nc4cc(C)cc(C)c4)C3)cc2CC1C (stereo not drawn) ?
IL-1B inflam inh: -3; TDP1 cell CPT: inconclusive; HT1080NT lethal: -1%; 12-LOX inh: -20%; HT1080 IDH1KD tx: -15%; TDP1 cell noCPT: inconclusive

Results for OCC1CN(C2CCC2)CC12CCN(Cc1ccncc1)CC2 (stereo not drawn) ?
12-LOX inh: 111%

Results for O=C(Cc1ccccc1)N1Cc2ccccc2CC2(CCCN2Cc2ccncc2)C1 (stereo not drawn) ?
12-LOX inh: 2%[6.33 µM]

What do the screens show for `CC(=O)N1c2ccc(S(=O)(=O)NCC3CCC(C(=O)Nc4cc(C)cc(C)c4)CC3)cc2CC1C` (stereo not drawn)?
TDP1 cell CPT: 21µM*; 12-LOX inh: -15%; TDP1 cell noCPT: 16µM*

Results for CC(=O)O[C@@H]1[C@@H](O)C2OC3C=C(C)C(=O)[C@@H](O)[C@]3(CO)C1(C)C21CO1 (stereo partly drawn) ?
12-LOX inh: 7%

What do the screens show for `COc1cc(C(=O)NN=Cc2ccc(N(CCCl)CCCl)cc2)cc(OC)c1OC`?
IL-1B inflam inh: 54; TDP1 cell CPT: inconclusive; HT1080NT lethal: inconclusive; 12-LOX inh: 8%; HT1080 IDH1KD tx: 4.1µM*; TDP1 cell noCPT: inconclusive

Assay outcomes deposited in PubChem by National Center for Advancing Translational Sciences (NCATS).
